Compound activity: PubChem BioAssay, several laboratories
Most compounds without a hit are left out; they make up all but 3.2% or so of the library.
Rce1 inh – inhibitors of yeast Ras-converting enzyme | yeast membranes, quenched prenylated peptide cleavage fluorescence | AID 2563 | 0.27% of 290,000 active | Q03530 | calls only;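 active = fall in fluorescence gain of 50% or more versus controls, with final raw signal at or below 3038400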;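 also: plate controls were neutral control wells for no effect and wells lacking membranes for full effect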
CHT inh – inhibits the human high affinity choline transporter; B-score at 10 µM; Q9GZV3; CHT-expressing cells, membrane potential dye, choline response; hits give low values; 0.86% of 310,000 active;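 active = B-score over 3 SD under the library average, and starting fluorescence ratio not unusually high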;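 also: choline stimulus applied at its EC90 after an EC20 pre-addition; B-score computed on integrated fluorescence ratio after choline addition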
ANO1 block – blocks the mouse calcium-activated chloride channel TMEM16A | Q8BHY3 | HEK293 TMEM16A/YFP iodide influx fluorescence, ionomycin | normalized B-score (activity score, 25-100; higher = stronger inhibition) at 10 µM | 1.2% of 310,000 active;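 active = ratio plate-corrected score three or more library SD toward inhibition, starting fluorescence score within five deviations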;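 also: score derived from kinetic fluorescence span divided by baseline fluorescence per well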
CHT PAM – allosteric activators of human choline transporter CHT; CHT-expressing cells, membrane potential dye, choline EC20; hits give high values; LV-AA mutant CHT in HEK293 cells; B-score at 10 µM; 0.49% of 310,000 active;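 active = initial fluorescence not abnormally high and integrated response B-score, plate-corrected, over 3 SD above library mean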
Kir21 block – Kir2.1 (mouse) channel inhibition; P35561; HEK293-Kir2.1, FluxOR thallium flux fluorescence; hits give low values; B-score at 10 µM; 0.85% of 310,000 active; AID 1672;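 active = fluorescence ratio B-score at or below minus 3 SD of library scores, with starting-brightness B-score within 2 SD, cut at about -4.2 in these data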;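 also: channel flux triggered by added potassium and thallium sulfate stimulus; B-score of peak minus minimum fluorescence over baseline after thallium stimulus; more negative B-score means stronger Kir2.1 block with less thallium influx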
Target sequence (P35561 whole entry, looked up): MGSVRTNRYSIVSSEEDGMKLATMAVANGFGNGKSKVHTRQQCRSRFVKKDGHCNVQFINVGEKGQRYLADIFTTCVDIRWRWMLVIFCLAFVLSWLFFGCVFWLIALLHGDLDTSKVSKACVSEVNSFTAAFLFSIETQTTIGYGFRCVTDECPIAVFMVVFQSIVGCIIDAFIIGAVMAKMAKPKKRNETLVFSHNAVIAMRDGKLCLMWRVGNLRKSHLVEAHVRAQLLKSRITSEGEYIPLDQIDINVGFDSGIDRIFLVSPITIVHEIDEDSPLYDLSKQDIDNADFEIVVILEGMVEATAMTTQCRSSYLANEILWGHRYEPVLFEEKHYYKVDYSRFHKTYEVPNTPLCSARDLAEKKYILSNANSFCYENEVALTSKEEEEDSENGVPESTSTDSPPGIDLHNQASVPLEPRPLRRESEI
ANO1 activ – mouse TMEM16A channel activation, primary screen | AID 623877 | B-score at 10 µM | 0.3% of 340,000 active | Q8BHY3 | HEK293 TMEM16A/YFP-H148Q/I152L, iodide quench fluorescence; hits give low values;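 active = fluorescence-ratio B-score plate-corrected deviation score at least 3 library SD below zero, with starting fluorescence score within 5 deviations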;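 also: channel opened by trigger with iodide after compound preincubation; score built on the fluorescence ratio of max minus min over baseline; more negative score means more quench and so TMEM16A activation or potentiation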
The depositor's hits bear a star.

c1ccc2c(c1)oc1c(N3CCOCC3)ncnc12 was read as Rce1 inh inactive, CHT inh inactive, ANO1 block inactive, CHT PAM inactive, Kir21 block -0.5 and ANO1 activ inactive.
For Cc1c(O)cc2c(c1O)C(=O)CC(c1ccccc1)O2 (stereo not drawn) the results were Rce1 inh inactive, CHT inh inactive, ANO1 block 100*, CHT PAM inactive, Kir21 block 0.04 and ANO1 activ -6.5*.
`CC1CC(C)CN(S(=O)(=O)c2ccc(NC(=O)c3ccc(=O)[nH]c3)cc2)C1` (stereo not drawn) gave ANO1 activ inactive.
`CCN(CC)CCN(C(=O)c1cc2ccccc2cc1OC)c1nc2ccc(F)cc2s1` gave Rce1 inh active, CHT inh inactive, ANO1 block inactive, CHT PAM inactive, Kir21 block 2.2 and ANO1 activ inactive.
NC(=O)C(Cc1ccccc1)N1C(=O)c2ccccc2C1=O (stereo not drawn) was read as Rce1 inh inactive, CHT inh inactive, ANO1 block inactive, CHT PAM inactive, Kir21 block 0.68 and ANO1 activ inactive.
For C=CCNC(=O)COC(=O)c1c2c(nc3ccccc13)CCC2 the results were Rce1 inh inactive, CHT inh inactive, ANO1 block inactive, CHT PAM inactive, Kir21 block -1.5 and ANO1 activ inactive.
`CCCc1cc(-c2nc(N)ncc2-c2csc(C)n2)c(O)cc1OC` gave CHT inh inactive, ANO1 block inactive, CHT PAM inactive, Kir21 block -6.4* and ANO1 activ inactive.
For COC(=O)[C@@]12CCCCN1[C@H](c1ccc(SC3CCCCC3)cc1)[C@@H]1C(=O)N(C)C(=O)[C@@H]12 the results were Rce1 inh inactive, CHT inh inactive, ANO1 block inactive, CHT PAM inactive, Kir21 block 0.01 and ANO1 activ -7.9*.
O=C(Nc1nnc(-c2cccs2)o1)c1cccc(Oc2ccccc2)c1 was read as CHT inh inactive, ANO1 block 25*, CHT PAM inactive and ANO1 activ inactive.
COc1ccc(CN2C(=O)c3ccccc3C(/C=N\OCc3ccc(F)cc3)C2=O)cc1 (stereo not drawn) was read as Rce1 inh inactive, CHT inh inactive, ANO1 block 25*, CHT PAM inactive, Kir21 block 0.26 and ANO1 activ inactive.
CCc1cc(-c2n[nH]c(=S)n2C(C)c2ccccc2)cs1 (stereo not drawn) was read as Rce1 inh inactive, CHT inh inactive, ANO1 block inactive, CHT PAM inactive, Kir21 block -7.8* and ANO1 activ inactive.
Screening O=C(COc1ccc(Cl)cc1)Nc1nc(-c2cccs2)cs1 returned Rce1 inh inactive, CHT inh inactive, ANO1 block 100*, CHT PAM inactive, Kir21 block -0.37 and ANO1 activ inactive.
Screening COC(=O)c1c(C)[nH]c(C(=O)C(C)OC(=O)C2CC2)c1C (stereo not drawn) returned ANO1 activ inactive.
`CO/N=C(/CS(=O)c1ccc(Br)cc1)c1ccc(OC)cc1` (stereo not drawn) gave Rce1 inh inactive, CHT inh inactive, ANO1 block inactive, CHT PAM inactive, Kir21 block -8.9* and ANO1 activ inactive.
`COc1ccc(CN2CC[C@H]3C=CC[C@@H](C(=O)NCCc4ccccc4)[C@H]3C2=O)cc1OC` gave Rce1 inh inactive, CHT inh inactive, ANO1 block inactive, CHT PAM inactive, Kir21 block -0.33 and ANO1 activ inactive.
CCN1CCN(CC(=O)Nc2ccc(Cl)c(S(=O)(=O)N(C)C)c2)CC1 was read as Rce1 inh inactive, CHT inh inactive, ANO1 block inactive, CHT PAM inactive, Kir21 block -2.3 and ANO1 activ inactive.
CCOC(=O)Cc1csc(NC(=O)COc2ccc(N(C)S(=O)(=O)c3cccs3)cc2)n1 was read as Rce1 inh inactive, CHT inh inactive, ANO1 block 100*, CHT PAM inactive, Kir21 block 1.1 and ANO1 activ inactive.
O=C(NCCCn1ccnc1)c1cc(-c2cccc(O)c2)on1 was read as Rce1 inh inactive, CHT inh inactive, ANO1 block inactive, CHT PAM inactive, Kir21 block -2 and ANO1 activ inactive.
